According to PubChem BioAssay (NCI):
Compounds without any hit were thinned out: in the full panel of roughly 83,000, 20% have a hit.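 48-hour exposure, single concentration, 96-well plates; percent growth endpoint where 0 means no net growth. Active: below 10.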 The source made the active and inactive calls.

Legend:
Test in all cases: NCI-60 one-dose screen, 48 h (100 = growth as untreated, 0 = no growth, -100 = all killed)
Conditions in all cases: 10 µM unless noted
HCT-15 colon = system: HCT-15 colon
HT29 colon = system: HT29 colon
SNB-75 CNS = system: SNB-75 CNS
SNB-19 CNS = system: SNB-19 CNS
U251 CNS = system: U251 CNS
PC-3 prostate = system: PC-3 prostate
SK-MEL-5 melanoma = system: SK-MEL-5 melanoma
UACC-62 melanoma = system: UACC-62 melanoma
LOX IMVI melanoma = system: LOX IMVI melanoma
SK-MEL-28 melanoma = system: SK-MEL-28 melanoma

Measured: growth

O=C(NNc1ccc(-c2ccccc2)nn1)c1ccccc1
inactive: HCT-15 colon 103% | HT29 colon 107% | SNB-75 CNS 71% | SNB-19 CNS 95.4% | U251 CNS 101% | PC-3 prostate 102% | SK-MEL-5 melanoma 102% | UACC-62 melanoma 96.6% | LOX IMVI melanoma 98.9% | SK-MEL-28 melanoma 105%

C=C(C)[C@@H]1CC[C@]2(C)[C@H](C(=O)C=C3[C@@H]4C[C@](C)(C(=O)N5CCN(C)CC5)CC[C@]4(C)CC[C@]32C)[C@@]1(C)CCC#N
active: HCT-15 colon -88.2% [100 µM] | HT29 colon -53.2% [100 µM] | SNB-75 CNS -92.2% [100 µM] | SNB-19 CNS -95.8% [100 µM] | U251 CNS -76.7% [100 µM] | PC-3 prostate -65.9% [100 µM] | SK-MEL-5 melanoma -94.6% [100 µM] | UACC-62 melanoma -88.9% [100 µM] | LOX IMVI melanoma -93.6% [100 µM] | SK-MEL-28 melanoma -90.1% [100 µM]

CCCCCCCCCN(CCCCCCCCC)C(C)C(=O)c1ccc2cc(Br)c3ccccc3c2c1 (stereo not drawn)
inactive: HCT-15 colon 47.1% | HT29 colon 30.1% | SNB-75 CNS 84.5% | SNB-19 CNS 92% | U251 CNS 70.9% | PC-3 prostate 75.2% | SK-MEL-5 melanoma 88.5% | UACC-62 melanoma 92.8% | LOX IMVI melanoma 63.9% | SK-MEL-28 melanoma 109%

Nc1nnc(CSc2nnc3n(Cc4ccccc4)c(=O)c4c5c(sc4n23)CCCC5)s1
inactive: HCT-15 colon 90.4% | HT29 colon 102% | SNB-75 CNS 98.7% | SNB-19 CNS 100% | U251 CNS 93.2% | PC-3 prostate 90.6% | SK-MEL-5 melanoma 105% | UACC-62 melanoma 82.1% | LOX IMVI melanoma 86% | SK-MEL-28 melanoma 122%

CN(C)c1ccc(N=Nc2ccc3ccccc3c2)cc1
inactive: HCT-15 colon 55.5% | HT29 colon 78.7% | SNB-75 CNS 77.4% | SNB-19 CNS 100% | U251 CNS 76.3% | PC-3 prostate 75.6% | SK-MEL-5 melanoma 87.3% | UACC-62 melanoma 90.8% | LOX IMVI melanoma 72.6% | SK-MEL-28 melanoma 103%

CC1(C)CC[C@]2(C(=O)O)CC[C@]3(C)C(=CC[C@@H]4[C@@]5(C)C/C(=C/c6cccnc6)[C@H](O)C(C)(C)[C@@H]5CC[C@]43C)[C@@H]2C1
active: HCT-15 colon -5.12% [100 µM] | HT29 colon -79.4% [100 µM] | U251 CNS -8.69% [100 µM] | PC-3 prostate 4.87% [100 µM] | SK-MEL-5 melanoma -77.1% [100 µM] | UACC-62 melanoma -56% [100 µM] | LOX IMVI melanoma -87.1% [100 µM] | SK-MEL-28 melanoma -35.3% [100 µM]
inactive: SNB-75 CNS 19.5% [100 µM] | SNB-19 CNS 16.6% [100 µM]

CC(C)C1=NOC(=O)C1=Cc1cn(-c2ccco2)nc1-c1ccccc1
inactive: HCT-15 colon 77.8% | HT29 colon 86.3% | SNB-75 CNS 80.8% | SNB-19 CNS 89.8% | U251 CNS 75.6% | PC-3 prostate 78% | SK-MEL-5 melanoma 95.3% | UACC-62 melanoma 87.6% | LOX IMVI melanoma 39.3% | SK-MEL-28 melanoma 99%

CCOC(=O)c1cnc2ccc(Br)cc2c1Nc1cccc(S(N)(=O)=O)c1
inactive: HCT-15 colon 90.8% | HT29 colon 107% | SNB-75 CNS 80.6% | SNB-19 CNS 88% | U251 CNS 91.9% | PC-3 prostate 94.5% | SK-MEL-5 melanoma 89.1% | UACC-62 melanoma 103% | LOX IMVI melanoma 101% | SK-MEL-28 melanoma 109%

COc1ccc(C(=O)c2nccc3cc(OC)c(OC)cc23)cc1OC
inactive: HCT-15 colon 96.7% | HT29 colon 113% | SNB-75 CNS 89.5% | SNB-19 CNS 94.9% | U251 CNS 98.6% | PC-3 prostate 95.9% | SK-MEL-5 melanoma 99.6% | UACC-62 melanoma 96.4% | LOX IMVI melanoma 93.3% | SK-MEL-28 melanoma 90.7%

Fc1cc2[nH]ncc2c2c3c(c(-c4cn[nH]c4C(F)(F)F)nc12)C1CCC3C1 (stereo not drawn)
inactive: HT29 colon 13% | SNB-19 CNS 10.1% | PC-3 prostate 14%
active: HCT-15 colon 9.48% | SNB-75 CNS -4.22% | U251 CNS 4.85% | SK-MEL-5 melanoma -28.8% | UACC-62 melanoma -18.5% | LOX IMVI melanoma 0.44% | SK-MEL-28 melanoma -0.348%

C[C@H]1[C@H](C)CC[C@]2(C(=O)O)CC[C@]3(C)C(=CC[C@@H]4[C@@]5(C)C/C(=C/c6ccco6)C(=O)C(C)(C)[C@@H]5CC[C@]43C)[C@H]12
active: HCT-15 colon -71.2% [100 µM] | HT29 colon -67.9% [100 µM] | SNB-75 CNS -55.9% [100 µM] | SNB-19 CNS -52.6% [100 µM] | U251 CNS -64.5% [100 µM] | PC-3 prostate -67.1% [100 µM] | SK-MEL-5 melanoma -91.7% [100 µM] | UACC-62 melanoma -94.4% [100 µM] | LOX IMVI melanoma -91.7% [100 µM] | SK-MEL-28 melanoma -79.2% [100 µM]

Cc1ccc(S(=O)(=O)Nc2ccccc2)cc1N
inactive: HCT-15 colon 99.1% | HT29 colon 107% | SNB-75 CNS 95% | SNB-19 CNS 108% | U251 CNS 101% | PC-3 prostate 89.5% | SK-MEL-5 melanoma 88.5% | UACC-62 melanoma 90.8% | LOX IMVI melanoma 91.3% | SK-MEL-28 melanoma 100%

CC1Cc2ccc(OCCN(C)C)cc2C1=O (stereo not drawn)
inactive: HCT-15 colon 108% | HT29 colon 98.5% | SNB-75 CNS 98% | SNB-19 CNS 106% | U251 CNS 89.5% | PC-3 prostate 89.9% | SK-MEL-5 melanoma 91.6% | UACC-62 melanoma 105% | LOX IMVI melanoma 96.4% | SK-MEL-28 melanoma 103%

CC1=CC[C@@H]2C(C)(C)[C@@H](O)CC[C@@]2(C)[C@@H]1COc1ccc2ccc(=O)oc2c1
inactive: HCT-15 colon 29.4% | HT29 colon 70.5% | SNB-75 CNS 62.1% | SNB-19 CNS 81.2% | U251 CNS 67.9% | PC-3 prostate 30.6% | SK-MEL-5 melanoma 28.7% | UACC-62 melanoma 22.9% | LOX IMVI melanoma 52.2% | SK-MEL-28 melanoma 91.4%

CC(C)(C)c1cc(C(=O)Nc2cc3ccccc3cc2C(=O)NCCN)cc(C(C)(C)C)c1
active: HCT-15 colon -83.4% | HT29 colon -79.6% | SNB-75 CNS -92.2% | SNB-19 CNS -69% | U251 CNS -85.4% | PC-3 prostate -93% | SK-MEL-5 melanoma -39.7% | UACC-62 melanoma -69.4% | LOX IMVI melanoma -89.9% | SK-MEL-28 melanoma -80.9%

CCOC(=O)c1nn(C2CCCCO2)c2ccc(NC(=O)CN3CCCC3)cc12 (stereo not drawn)
inactive: HCT-15 colon 106% | HT29 colon 111% | SNB-75 CNS 79% | SNB-19 CNS 95.8% | U251 CNS 94.8% | SK-MEL-5 melanoma 103% | UACC-62 melanoma 98.5% | LOX IMVI melanoma 97.3%

CCN=Cc1c(O)c(O)c(C(C)C)c2cc(C)c(-c3c(C)cc4c(C(C)C)c(O)c(O)c(C=NCC)c4c3O)c(O)c12
inactive: HCT-15 colon 23.2% | HT29 colon 25% | SNB-75 CNS 57.7% | SNB-19 CNS 27.3% | U251 CNS 25.8% | PC-3 prostate 29.4% | SK-MEL-5 melanoma 95.4% | UACC-62 melanoma 76.8% | LOX IMVI melanoma 39.1% | SK-MEL-28 melanoma 74.9%

CCN(CC)c1ccc2cc(C(Nc3ccc(Cl)cc3)c3nnnn3C(C)(C)C)c(=O)oc2c1 (stereo not drawn)
inactive: HCT-15 colon 91.8% | HT29 colon 90.7% | SNB-75 CNS 68.5% | SNB-19 CNS 87% | U251 CNS 82.6% | PC-3 prostate 71.5% | SK-MEL-5 melanoma 80% | UACC-62 melanoma 70% | LOX IMVI melanoma 72.4% | SK-MEL-28 melanoma 95.8%

CCOC(=O)c1cc(C#N)n2ncc3ccccc3c12
inactive: HCT-15 colon 94.3% | HT29 colon 98% | SNB-75 CNS 72.7% | SNB-19 CNS 91.8% | U251 CNS 93.2% | PC-3 prostate 92.8% | SK-MEL-5 melanoma 98% | UACC-62 melanoma 91.7% | LOX IMVI melanoma 95.6% | SK-MEL-28 melanoma 101%

C=C(C)[C@@H]1CC[C@]2(C(=O)OC)CC[C@]3(C)[C@H](CC[C@@H]4[C@@]5(C)CC/C(=N\OCCC(=NCCC#N)NOCCC#N)C(C)(C)[C@@H]5CC[C@]43C)[C@@H]12
active: HT29 colon 3.88% [100 µM] | U251 CNS -39.7% [100 µM] | PC-3 prostate 4.49% [100 µM] | SK-MEL-5 melanoma -84.7% [100 µM] | UACC-62 melanoma -25.8% [100 µM]
inactive: HCT-15 colon 34.3% [100 µM] | SNB-75 CNS 18.4% [100 µM] | SNB-19 CNS 28.9% [100 µM] | LOX IMVI melanoma 14.6% [100 µM] | SK-MEL-28 melanoma 29.2% [100 µM]

COC(=O)c1c(C)[nH]c(/C=C2\N=C(c3ccc[nH]3)C=C2OC)c1C
inactive: SNB-19 CNS 30.5%
active: HCT-15 colon 0.837% | HT29 colon -13.8% | SNB-75 CNS -23.3% | U251 CNS -27.9% | PC-3 prostate 9.06% | SK-MEL-5 melanoma -99.7% | UACC-62 melanoma -62.8% | LOX IMVI melanoma -56.8% | SK-MEL-28 melanoma -27.8%

COc1cccc(-c2[nH]c(=S)ncc2C(=O)c2ccccc2)c1
inactive: HCT-15 colon 50.8% | HT29 colon 46.8% | SNB-75 CNS 66.6% | SNB-19 CNS 82.9% | U251 CNS 85% | PC-3 prostate 91.6% | SK-MEL-5 melanoma 83.2% | UACC-62 melanoma 74.3% | LOX IMVI melanoma 72.4% | SK-MEL-28 melanoma 81.4%

CC(=O)OC[C@]12CC[C@@H](C(=O)CBr)[C@@H]1[C@H]1CC[C@@H]3[C@@]4(C)CCCNC(C)(C)[C@@H]4CC[C@@]3(C)[C@]1(C)CC2
active: HCT-15 colon -74.7% [100 µM] | HT29 colon -81.9% [100 µM] | SNB-75 CNS -98.3% [100 µM] | SNB-19 CNS -93.4% [100 µM] | U251 CNS -88.6% [100 µM] | PC-3 prostate -76.6% [100 µM] | SK-MEL-5 melanoma -91.7% [100 µM] | UACC-62 melanoma -90.9% [100 µM] | LOX IMVI melanoma -91.6% [100 µM] | SK-MEL-28 melanoma -86.7% [100 µM]

C=C(C)[C@@H]1CC[C@]2(C(=O)NCCNCCNCCN)CC[C@]3(C)[C@H](CC[C@@H]4[C@@]5(C)CC[C@H](O)C(C)(C)[C@@H]5CC[C@]43C)[C@@H]12
active: HCT-15 colon -24.8% [100 µM] | HT29 colon -39.6% [100 µM] | SNB-75 CNS -79.3% [100 µM] | SNB-19 CNS -74.5% [100 µM] | U251 CNS -71.6% [100 µM] | PC-3 prostate 1.07% [100 µM] | SK-MEL-5 melanoma -90.1% [100 µM] | UACC-62 melanoma -100% [100 µM] | LOX IMVI melanoma -41% [100 µM] | SK-MEL-28 melanoma -98.7% [100 µM]
